Data reported in ChEMBL document CHEMBL3988442, “University of Dundee, Small-Polar-MMV Screening Library” (2021).
The whole screen tested about 48,000 compounds, of which about 13,000 (27%) showed an effect of 50% or more. The list shows a part of the results.

tested on: Wolbachia pipientis; assay: Anti-Wolbachia Cell-Based Screen; assay type: functional; parameters: scale not given: in the data most compounds retested in dose-response had high values; conditions: 5 µM

SMILES	Percent Effect [%]
CN1CCO[C@@H]2CN(S(=O)(=O)c3ccccc3F)CC[C@@H]2C1.O=C(O)C(F)(F)F	-5.27
O=C(C1=CCCCC1)N1CCO[C@H]2[C@H](Oc3ccccn3)CC[C@@H]21.O=C(O)C(F)(F)F	-5.477
Cc1ccccc1C(NC(=O)Cn1cc(C2CC2)nn1)C1CC1 (centres undefined)	6.908
CCOCC1CN(c2ncc(F)cn2)Cc2cn(CC)nc21 (centres undefined)	-1.494
Cc1cc(CNC(=O)N2CCCN(Cc3ccccc3)CC2)no1	3.243
O=C(NC1CCCCC1)[C@H]1CNC[C@@H](COc2cccnc2)C1	11.4
CCc1cnc(CN(C)C2CCN(CCc3cccs3)C2)o1 (centres undefined)	3.074
Cc1nc(-c2nnc[nH]2)sc1C(=O)N(Cc1cccnc1)C1CC1	1.946
COC(=O)c1oc(CNC(C)(C)c2ccc3c(c2)OCO3)cc1C	-12.91
CC1CN(CC(=O)Nc2ccncc2)CCN1c1nccs1 (centres undefined)	150.9
CC(CNC(=O)c1ccccc1Oc1cccnc1)N(C)C (centres undefined)	3.869
CC(CCN1CCCn2nc(CNS(C)(=O)=O)cc2C1)c1ccccc1 (centres undefined)	111.7
CC(=O)N1CC(C(=O)Nc2cccc(OC(F)F)c2)C1	13.11
CNc1cc(CCNS(=O)(=O)c2ccccc2)nc(-c2ccccn2)n1	105
CCc1nnc2n1CCN(C(=O)CN(CC)CC)C2	97.7
CC(C)[C@H]1COC(=O)N1Cc1nccn1C1CC1	4.052
CC(=O)c1cc(CN2C[C@@H](NS(=O)(=O)N(C)C)[C@H](C(C)C)C2)cs1	-2.035
CCc1cnc(N2CC[C@H]3[C@@H]2CCC(=O)N3c2cccnc2)nc1.O=C(O)C(F)(F)F.O=C(O)C(F)(F)F	93.01
COc1ccccc1N1CCC(CNS(=O)(=O)c2cccs2)C1 (centres undefined)	-9.312
Cc1cc(CN2CCC(CNC(=O)c3noc4c3CCCC4)C2)[nH]n1 (centres undefined)	-1.453
CN(C)S(=O)(=O)N1CCCC(C)(c2ncc(C(N)=O)s2)C1 (centres undefined)	191.5
CCCC(C)N(C)Cc1nnc(-c2ccc(Br)s2)o1 (centres undefined)	-85.49

SMILES	Percent Effect [%]
Cn1c2ccccc2c2ncn(CCCN3CCOCC3)c(=O)c21	106.3
CCCc1cc(N2CCC(NC3CCOCC3)CC2)nc(C)n1	29.8
Cn1cc(S(=O)(=O)NC(=O)C2(c3cccc(Cl)c3)CC2)cn1	9.889
CCOc1ccccc1-c1noc(CN(C)Cc2cnn(C)c2)n1	-16.57
CO[C@H]1CCN(c2nnc(C)s2)C[C@@H]1Cc1ccccc1.O=C(O)C(F)(F)F	94.02
CCc1cnc(CN2CCOC(c3nc(C)n[nH]3)C2)o1 (centres undefined)	-1.85
O=C(CC1CCN(c2ncnc3ccccc23)CC1)N1CCCC1	-18.62
Cc1nc(C(C)C)sc1C(=O)N1CCC(C(N)=O)CC1	81.6
COc1ccc(-c2cnc(CN3CCCC3CO)o2)cc1 (centres undefined)	-7.324
CC(=O)NCCC(=O)NCC1(c2c(F)cccc2F)CCCC1	8.916
Cc1noc(C2CCC3(CCN(C(=O)c4c(C)noc4C)CC3)O2)n1 (centres undefined)	-1.941
NC(=O)CCCNC(=O)Cc1cccc(I)c1	-16.28
CC(=O)N1CCN(C[C@H]2CC[C@@H](Cc3ccc4c(c3)OCO4)O2)CC1	6.248
CCc1nccn1C1CCCN(C(=O)c2cc(C3CC3)on2)C1 (centres undefined)	0.1203
Cc1cc(C)nc(N2CCC(OCCN3CCCCC3)C2)n1 (centres undefined)	5.961
Cn1cnc2c(N3CCCC3)nc(C3CCN(CC4CC4)CC3)cc21.O=C(O)C(F)(F)F.O=C(O)C(F)(F)F	-3.967
CCN1CC2(CCN(CC3CCCO3)CC2)OC1=O (centres undefined)	-23.86
COc1cccc(CNC(=O)C(C)n2ccnc2C(C)C)c1OC (centres undefined)	-21
CN(C)S(=O)(=O)N1CC[C@]2(O)CCN(c3nc4ccccc4s3)C[C@@H]2C1	10.05
CS(=O)(=O)CCCNc1cccc(COC2CCCCC2)c1	108.4
CS(=O)(=O)N1C[C@@H]2CC[C@H](C1)N(Cc1ccc3nsnc3c1)C2	5.437
CCOCCN1CCN(CC(=O)N2CCCC2)CC1C (centres undefined)	-3.155

SMILES	Percent Effect [%]
O=C(O)CNC(=O)Cc1csc(-c2ccccc2F)n1	127.8
CS(=O)(=O)N1CCc2ccc(C(=O)N3CCn4ncnc4C3)cc21	111.8
CC1CCN(C(=O)Cc2ccc(S(=O)(=O)C(F)F)cc2)CC1	3.078
CCc1ncc(CNCc2cccnc2N(C)C)cn1	101.7
Cc1nc(C2CCCN(C(=O)c3ccncc3)C2)c2sccn12 (centres undefined)	112
O=C(NCC1CC1)c1nc2c(o1)CN(CC1CC1)C2.O=C(O)C(F)(F)F	-8.922
CCn1cnnc1CN(C)C(=O)c1cc(COc2cccc(F)c2)[nH]n1	-21.78
CC(C)c1nc(Cn2cncn2)n(-c2ccccn2)n1	-15.87
COCC(=O)N1CCCC(C(=O)N(C)CCCc2cnn(C)c2)C1 (centres undefined)	14.99
c1ccc(CN2CCC(NCCSc3ncn[nH]3)C2)cc1 (centres undefined)	12.73
Cc1ccccc1NC(=O)NCC(C)(O)c1cccs1 (centres undefined)	117.7
CN(Cc1ccc(C2CC(=O)Nc3cc4[nH]ncc4cc32)o1)S(C)(=O)=O (centres undefined)	6.583
Cc1nnc(-c2ccc(C(=O)Nc3ccnc(N(C)C)n3)cc2)o1	-7.444
CCOc1ccccc1-c1cc(N)[nH]n1.Cl	107
Cc1ccc(CN(C)C(=O)c2cc3c(c(S(N)(=O)=O)c2)CCC3)o1	-13.85
COc1cccc(S(=O)(=O)NC(=O)CCC2CCCC2)c1	93.05
CCCN1CCCN(C(=O)Nc2ccc3c(c2)OCO3)CC1	-18.65
COc1cnc(N2CC(N3CCOCC3)C2)nc1-c1ccnn1C	-5.867
COc1ccc(OC)c(C2C3=C(COC3=O)Nc3[nH]nc(C)c32)c1 (centres undefined)	5.984
CSCC[C@@H](CO)Nc1nc(-c2ccccn2)nc2c1c(C)nn2C	-12.31
CCCn1cc(Cl)c(C(=O)N2C[C@H]3C[C@H](OC)C[C@H]3C2)n1	128.4
Cc1ccccc1N1CCN(c2cc(N(C)C)ncn2)C(C)C1 (centres undefined)	2.423

SMILES	Percent Effect [%]
CS(=O)(=O)N1CCC(O)(Cn2c(C3CC3)nc3ccccc3c2=O)CC1	-5.897
CN(C)c1cccc(C(=O)Nc2cnn(CC(N)=O)c2)c1	-9.995
Cc1cnc(N)nc1N1CCN(CCCO)CC1	-5.518
Cc1ccc(C)c(OCCN(C)C(=O)C2CCCN2C(N)=O)c1C (centres undefined)	-6.745
Cc1ccsc1CN(CCN(C)C)Cc1ccccn1	2.739
CC(Nc1cccc(COCc2ccco2)c1)C(=O)NC(N)=O (centres undefined)	118
Cc1ncc(C(=O)Nc2cncnc2N(C)C)c(Cl)c1Cl	-6.041
O=C1N(C2CCOCC2)CCCC12CCN(c1ncccc1Cl)C2 (centres undefined)	119
O=C(CN1CCCS1(=O)=O)Nc1cccc(COC2CCCCC2)c1	13.44
CNc1ccc(CC2CCCN(C(=O)c3cnccn3)C2)nn1 (centres undefined)	132.6
CCN(CC(=O)NC(C)C)S(=O)(=O)N1CCCC(C)C1 (centres undefined)	-4.686
Cn1cc(NC(=O)NC2CCCN(c3ccccc3Cl)C2=O)cn1 (centres undefined)	-13.39
CCNC(=O)CNS(=O)(=O)Cc1cc(-c2ccccc2)no1	-10.1
c1cnnc(N2CCCC(NCc3nc(C4CC4)no3)C2)c1 (centres undefined)	9.898
CN1CC(=O)N(c2cccnc2)Cc2c(NC3CC3)ncnc21	103.4
CC(NC(=O)COc1nc(C(C)(C)C)no1)c1ccco1 (centres undefined)	8.75
CN(Cc1cc(C[C@@H]2C[C@H](N)C2(C)C)no1)c1ccccc1	4.71
CC(NCc1ccc(-c2ccc(Cl)cc2)o1)c1nnc2n1CCC2 (centres undefined)	-12.12
O=C(CCCN1CCCCC1)N1CCN(C(=O)c2ccc[nH]2)CC1	1.236
CCN1Cc2nc(OC)c(CNC(=O)C3CCCN(C)C3)cc2C1=O (centres undefined)	93.23
N#CCCN(CC(=O)Nc1ccc(Br)cc1Cl)Cc1cccnc1	-15.5
CCOc1ccc(CN2CCN(CCOC)[C@@H]3CS(=O)(=O)C[C@@H]32)cc1	-4.58

SMILES	Percent Effect [%]
O=C(c1ccoc1)N1CC[C@H]2[C@H]1CCN2S(=O)(=O)C1CC1	-16.54
c1cnn(CC2CN(Cc3ccc(-n4ccnc4)cc3)CCO2)c1 (centres undefined)	-4.298
Cn1nnc2c1CCN(S(C)(=O)=O)C2COCC1CC1 (centres undefined)	-21.64
O=C(NCCNS(=O)(=O)c1ccc(C(F)(F)F)cc1)c1ccoc1	7.368
O=C(NCCN1CCCC1)c1ccc2c(-c3nccs3)noc2c1	3.961
CC(C)c1noc(C(C)N2CCC(c3nc4ccccc4[nH]3)CC2)n1 (centres undefined)	10.92
COCCN(Cc1ccccc1)C(=O)c1csc(-c2nnc[nH]2)n1	98.7
Clc1ccc(-n2cc(CNC3CCc4ncnn4C3)cn2)cc1 (centres undefined)	-12.36
CCS(=O)(=O)NCc1cc(Br)c(OC)c(OC)c1	-0.2028
CN(Cc1cccnc1)C[C@@H]1OC[C@H]2CN(C(=O)C3CC3)CC[C@H]21.O=C(O)C(F)(F)F.O=C(O)C(F)(F)F	-11.76
COc1ccc(C)c2c1N(C(=O)c1ccc3nnc(C)n3c1)CCC2	-2.27
COc1cccc(-c2cc(C(=O)Nc3nc[nH]n3)[nH]n2)c1	131.8
CC(C)C(=O)N1CCCC(c2cc(C(F)F)n3ncnc3n2)C1.Cl (centres undefined)	-4.51
CN(C)C(=O)CN1C(=O)CCC12CCN(Cc1ccsc1)CC2.O=C(O)C(F)(F)F	105.6
CNc1cc(C(=O)N(C)Cc2cc(-c3cccs3)n[nH]2)ccn1	11.01
CC(CNCC1(S(C)(=O)=O)CCOCC1)c1ccc(F)cc1 (centres undefined)	6.37
CN(C)C(=O)N1CCc2c(nnn2C)C1COCC1CC1 (centres undefined)	-5.702
CCNC(=O)[C@@H]1C[C@H](N)CN1Cc1ccc2cccc(Cl)c2n1	33.76
O=C(NC1CCNC1)C1(N2CCCCC2)Cc2ccccc2C1 (centres undefined)	108.7
CC1CN(C(=O)NCc2ccn(C)c2)CCN1CC(F)(F)F (centres undefined)	-7.034
COCC(O)CN1CCC(=O)N(CC(=O)C(C)(C)C)Cc2ccccc21 (centres undefined)	110.3
